# Measured values published in paper PMC7862700, “An all-to-all approach to the identification of sequence-specific readers for epigenetic DNA modifications on cytosine”.
# Legend:
# Assay in all cases: DAPPL (digital affinity profiling via proximity ligation, sequencing); 10 mM Tris-HCl pH 7.5, 50 mM NaCl, 1 mM DTT, 4% glycerol, room temperature, 30 min; GST-TFs on glutathione beads, 16-mer random dsDNA library, 0.1% formaldehyde crosslink after washing; high values mean tight binding
# FLI1 = biological target: T1, FLI1 (Homo sapiens, UniProt Q01543 1-452); details: protein: recombinant; tags: N-terminal GST; dsDNA, one strand shown
# T1 sequence: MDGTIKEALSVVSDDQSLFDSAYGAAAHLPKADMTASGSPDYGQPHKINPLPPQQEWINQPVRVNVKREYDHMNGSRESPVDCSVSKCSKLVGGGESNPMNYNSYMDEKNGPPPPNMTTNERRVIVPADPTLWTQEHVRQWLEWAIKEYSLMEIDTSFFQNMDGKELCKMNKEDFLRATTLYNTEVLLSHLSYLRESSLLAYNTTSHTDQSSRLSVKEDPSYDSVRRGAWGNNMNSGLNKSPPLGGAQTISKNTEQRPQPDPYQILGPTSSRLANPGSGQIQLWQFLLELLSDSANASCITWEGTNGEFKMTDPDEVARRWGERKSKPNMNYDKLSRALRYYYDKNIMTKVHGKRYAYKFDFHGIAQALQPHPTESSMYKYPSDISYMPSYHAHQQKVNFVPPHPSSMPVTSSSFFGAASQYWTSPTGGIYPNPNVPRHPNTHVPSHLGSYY
# In short: (§1)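 Pools of DNA-barcoded human transcription factors, expressed in yeast as GST fusions on glutathione beads and combined with a tag-only sample, were incubated with 200 nmole of a 16-mer random double-stranded DNA library. Incubation took 30 min at room temperature in Tris/NaCl/DTT/glycerol buffer and was followed by washing, 0.1% formaldehyde crosslinking, proximity ligation (BsaI/T4 ligase, 1 h, 37 °C), PCR amplification and sequencing on an Illumina NextSeq500. Binding signal is the ratio of a hexamer's read frequency for a factor to its frequency for the tag-only sample.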
# ELK1 = biological target: T2, ELK1 (Homo sapiens, UniProt P19419 1-428); details: protein: recombinant; tags: N-terminal GST; dsDNA, one strand shown
# T2 sequence: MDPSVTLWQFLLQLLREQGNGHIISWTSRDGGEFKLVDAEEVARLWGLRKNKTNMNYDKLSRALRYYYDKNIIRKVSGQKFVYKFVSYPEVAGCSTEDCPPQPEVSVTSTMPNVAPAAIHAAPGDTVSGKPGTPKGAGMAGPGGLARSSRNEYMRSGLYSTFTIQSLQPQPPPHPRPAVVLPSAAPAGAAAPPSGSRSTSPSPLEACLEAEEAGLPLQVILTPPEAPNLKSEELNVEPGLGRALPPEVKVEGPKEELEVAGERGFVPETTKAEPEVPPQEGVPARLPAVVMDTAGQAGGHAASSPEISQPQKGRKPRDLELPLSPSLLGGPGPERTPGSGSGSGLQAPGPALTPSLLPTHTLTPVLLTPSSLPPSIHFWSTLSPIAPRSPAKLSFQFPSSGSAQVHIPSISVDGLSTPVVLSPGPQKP
# In short: as §1
# GABPA = biological target: T3, GABPA (Homo sapiens, UniProt Q06546 1-454); details: protein: recombinant; tags: N-terminal GST; dsDNA, one strand shown
# T3 sequence: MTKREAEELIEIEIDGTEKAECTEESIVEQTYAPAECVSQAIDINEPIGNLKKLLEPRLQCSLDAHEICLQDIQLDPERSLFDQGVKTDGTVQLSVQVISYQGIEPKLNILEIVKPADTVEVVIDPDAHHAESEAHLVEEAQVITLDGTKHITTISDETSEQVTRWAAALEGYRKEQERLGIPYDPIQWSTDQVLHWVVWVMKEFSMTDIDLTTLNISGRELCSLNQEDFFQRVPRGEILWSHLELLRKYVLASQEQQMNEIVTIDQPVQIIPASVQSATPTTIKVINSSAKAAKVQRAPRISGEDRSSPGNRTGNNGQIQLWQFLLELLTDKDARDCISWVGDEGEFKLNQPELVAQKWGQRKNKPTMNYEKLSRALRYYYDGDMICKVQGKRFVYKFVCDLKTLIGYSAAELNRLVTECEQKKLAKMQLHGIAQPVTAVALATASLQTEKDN
# In short: as §1
# ERG = biological target: T4, ERG (Homo sapiens, UniProt P11308 1-479); details: protein: recombinant; tags: N-terminal GST; dsDNA, one strand shown
# T4 sequence: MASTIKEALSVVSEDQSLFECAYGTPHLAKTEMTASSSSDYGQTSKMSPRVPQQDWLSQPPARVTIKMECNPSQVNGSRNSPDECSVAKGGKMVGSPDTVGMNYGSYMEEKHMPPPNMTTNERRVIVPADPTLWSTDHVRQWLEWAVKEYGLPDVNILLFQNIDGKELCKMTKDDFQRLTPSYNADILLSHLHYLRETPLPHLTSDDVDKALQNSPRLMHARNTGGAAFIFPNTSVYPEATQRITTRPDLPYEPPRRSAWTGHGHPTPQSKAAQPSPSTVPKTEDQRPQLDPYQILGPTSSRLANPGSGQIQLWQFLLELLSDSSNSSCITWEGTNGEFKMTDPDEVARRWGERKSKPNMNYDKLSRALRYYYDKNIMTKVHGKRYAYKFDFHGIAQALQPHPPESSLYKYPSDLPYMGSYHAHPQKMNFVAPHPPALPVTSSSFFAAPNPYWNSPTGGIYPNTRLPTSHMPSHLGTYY
# In short: as §1
# ELF1 = ELF1 (Homo sapiens, UniProt P32519 1-619); details: protein: recombinant; tags: N-terminal GST; dsDNA, one strand shown
# ELF1, sequence (P32519 whole entry): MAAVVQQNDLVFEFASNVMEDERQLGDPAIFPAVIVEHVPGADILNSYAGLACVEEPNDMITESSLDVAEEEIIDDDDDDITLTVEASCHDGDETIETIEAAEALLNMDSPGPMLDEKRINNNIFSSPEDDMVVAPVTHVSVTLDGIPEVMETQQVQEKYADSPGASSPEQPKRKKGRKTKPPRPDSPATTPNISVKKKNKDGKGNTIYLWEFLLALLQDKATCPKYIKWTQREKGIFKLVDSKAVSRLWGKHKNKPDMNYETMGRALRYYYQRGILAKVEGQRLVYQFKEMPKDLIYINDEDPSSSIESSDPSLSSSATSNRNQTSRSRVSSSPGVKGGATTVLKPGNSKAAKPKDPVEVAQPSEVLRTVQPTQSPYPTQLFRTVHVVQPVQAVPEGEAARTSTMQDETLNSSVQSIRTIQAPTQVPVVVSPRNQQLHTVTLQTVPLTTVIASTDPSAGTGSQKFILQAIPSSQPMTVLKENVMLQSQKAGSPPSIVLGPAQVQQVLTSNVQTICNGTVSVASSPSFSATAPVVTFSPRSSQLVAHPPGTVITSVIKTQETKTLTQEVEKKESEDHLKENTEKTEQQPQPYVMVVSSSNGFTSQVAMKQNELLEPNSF
# In short: as §1
# EHF = biological target: T5, EHF (Homo sapiens, UniProt Q9NZC4 1-300); details: protein: recombinant; tags: N-terminal GST; dsDNA, one strand shown
# T5 sequence: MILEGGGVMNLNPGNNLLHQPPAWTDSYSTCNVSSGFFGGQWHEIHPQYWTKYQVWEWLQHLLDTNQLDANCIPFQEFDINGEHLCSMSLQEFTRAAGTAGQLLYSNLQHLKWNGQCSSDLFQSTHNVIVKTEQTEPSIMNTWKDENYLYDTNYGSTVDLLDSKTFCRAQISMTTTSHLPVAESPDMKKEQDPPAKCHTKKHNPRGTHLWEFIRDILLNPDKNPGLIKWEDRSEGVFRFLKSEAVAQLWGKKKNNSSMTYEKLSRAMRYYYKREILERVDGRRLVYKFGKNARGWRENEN
# In short: as §1
# SPI1 = SPI1 (Homo sapiens, UniProt P17947 1-270); details: protein: recombinant; tags: N-terminal GST; dsDNA, one strand shown
# In short: as §1
# SPIB = SPIB (Homo sapiens, UniProt Q01892 1-262); details: protein: recombinant; tags: N-terminal GST; dsDNA, one strand shown
# SPIB, sequence (Q01892 whole entry): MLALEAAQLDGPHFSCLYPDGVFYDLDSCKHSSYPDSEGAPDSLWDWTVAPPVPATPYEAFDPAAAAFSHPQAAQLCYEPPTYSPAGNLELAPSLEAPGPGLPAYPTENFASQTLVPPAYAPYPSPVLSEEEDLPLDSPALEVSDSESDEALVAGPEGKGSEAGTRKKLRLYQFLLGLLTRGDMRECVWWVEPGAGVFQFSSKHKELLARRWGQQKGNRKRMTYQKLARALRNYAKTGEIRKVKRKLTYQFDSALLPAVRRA
# In short: as §1
# ELK3 = biological target: T6, ELK3 (Homo sapiens, UniProt P41970 1-407); details: protein: recombinant; tags: N-terminal GST; dsDNA, one strand shown
# T6 sequence: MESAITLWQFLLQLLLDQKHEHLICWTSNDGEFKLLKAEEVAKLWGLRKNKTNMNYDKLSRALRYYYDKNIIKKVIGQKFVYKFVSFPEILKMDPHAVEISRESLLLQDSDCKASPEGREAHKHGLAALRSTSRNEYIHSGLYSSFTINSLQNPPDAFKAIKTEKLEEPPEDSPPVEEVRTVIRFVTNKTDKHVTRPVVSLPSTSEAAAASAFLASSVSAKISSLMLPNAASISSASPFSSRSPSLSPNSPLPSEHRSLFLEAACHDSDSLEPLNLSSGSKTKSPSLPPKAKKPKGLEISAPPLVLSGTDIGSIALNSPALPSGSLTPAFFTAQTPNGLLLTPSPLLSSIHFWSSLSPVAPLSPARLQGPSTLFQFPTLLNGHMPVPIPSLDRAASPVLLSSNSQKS
# In short: as §1
# FEV = biological target: T7, FEV (Homo sapiens, UniProt Q99581 1-238); details: protein: recombinant; tags: N-terminal GST; dsDNA, one strand shown
# T7 sequence: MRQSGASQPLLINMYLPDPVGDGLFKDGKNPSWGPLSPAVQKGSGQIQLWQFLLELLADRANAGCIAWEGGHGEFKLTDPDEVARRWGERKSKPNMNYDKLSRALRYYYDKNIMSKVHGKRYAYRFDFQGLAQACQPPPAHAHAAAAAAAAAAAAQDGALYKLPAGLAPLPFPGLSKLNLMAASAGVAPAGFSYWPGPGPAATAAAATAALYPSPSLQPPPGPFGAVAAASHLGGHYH
# In short: as §1
# ETV5 = ETV5 (Homo sapiens, UniProt P41161 1-510); details: protein: recombinant; tags: N-terminal GST; dsDNA, one strand shown
# ETV5, sequence (P41161 whole entry): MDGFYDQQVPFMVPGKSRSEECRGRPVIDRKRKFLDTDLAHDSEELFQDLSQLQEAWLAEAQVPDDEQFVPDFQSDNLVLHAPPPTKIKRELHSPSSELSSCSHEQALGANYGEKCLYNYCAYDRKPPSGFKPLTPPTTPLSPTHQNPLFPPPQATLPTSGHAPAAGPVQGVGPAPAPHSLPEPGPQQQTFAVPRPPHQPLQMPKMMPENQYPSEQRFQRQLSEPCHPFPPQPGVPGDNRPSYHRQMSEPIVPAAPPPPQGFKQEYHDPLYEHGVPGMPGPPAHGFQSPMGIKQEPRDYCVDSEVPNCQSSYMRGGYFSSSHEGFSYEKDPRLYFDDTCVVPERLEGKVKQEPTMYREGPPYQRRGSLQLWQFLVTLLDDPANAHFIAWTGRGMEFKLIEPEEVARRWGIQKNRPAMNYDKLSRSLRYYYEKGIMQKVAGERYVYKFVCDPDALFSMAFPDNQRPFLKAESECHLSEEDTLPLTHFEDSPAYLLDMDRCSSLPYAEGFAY
# In short: as §1
# HSF1 = HSF1 (Homo sapiens, UniProt Q00613 1-529); details: protein: recombinant; tags: N-terminal GST; chain copies: 3; dsDNA, one strand shown
# HSF1, sequence (Q00613 whole entry): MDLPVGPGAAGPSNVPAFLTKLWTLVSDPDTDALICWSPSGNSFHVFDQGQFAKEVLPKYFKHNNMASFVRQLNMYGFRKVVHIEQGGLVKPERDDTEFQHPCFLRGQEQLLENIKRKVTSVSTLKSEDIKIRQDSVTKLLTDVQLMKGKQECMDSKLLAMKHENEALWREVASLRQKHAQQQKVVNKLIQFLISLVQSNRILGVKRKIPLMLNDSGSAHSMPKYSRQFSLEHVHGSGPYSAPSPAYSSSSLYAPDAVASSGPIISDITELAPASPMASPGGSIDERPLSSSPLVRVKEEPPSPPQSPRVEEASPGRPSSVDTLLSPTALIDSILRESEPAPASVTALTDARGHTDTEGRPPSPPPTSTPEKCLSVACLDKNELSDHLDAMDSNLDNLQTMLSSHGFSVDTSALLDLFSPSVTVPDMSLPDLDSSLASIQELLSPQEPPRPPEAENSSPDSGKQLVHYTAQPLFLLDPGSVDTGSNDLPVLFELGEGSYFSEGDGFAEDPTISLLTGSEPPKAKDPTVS
# In short: as §1
# SPIC = biological target: T8, SPIC (Homo sapiens, UniProt Q8N5J4 1-248); details: protein: recombinant; tags: N-terminal GST; dsDNA, one strand shown
# T8 sequence: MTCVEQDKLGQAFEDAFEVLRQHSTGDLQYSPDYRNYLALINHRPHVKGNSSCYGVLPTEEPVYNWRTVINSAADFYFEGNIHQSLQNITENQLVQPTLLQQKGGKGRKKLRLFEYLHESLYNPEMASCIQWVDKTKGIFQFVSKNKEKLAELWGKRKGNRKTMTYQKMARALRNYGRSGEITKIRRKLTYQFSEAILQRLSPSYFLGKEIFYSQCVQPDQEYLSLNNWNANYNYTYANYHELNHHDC
# In short: as §1
# ELF4 = ELF4 (Homo sapiens, UniProt Q99607 1-663); details: protein: recombinant; tags: N-terminal GST; dsDNA, one strand shown
# ELF4, sequence (Q99607 whole entry): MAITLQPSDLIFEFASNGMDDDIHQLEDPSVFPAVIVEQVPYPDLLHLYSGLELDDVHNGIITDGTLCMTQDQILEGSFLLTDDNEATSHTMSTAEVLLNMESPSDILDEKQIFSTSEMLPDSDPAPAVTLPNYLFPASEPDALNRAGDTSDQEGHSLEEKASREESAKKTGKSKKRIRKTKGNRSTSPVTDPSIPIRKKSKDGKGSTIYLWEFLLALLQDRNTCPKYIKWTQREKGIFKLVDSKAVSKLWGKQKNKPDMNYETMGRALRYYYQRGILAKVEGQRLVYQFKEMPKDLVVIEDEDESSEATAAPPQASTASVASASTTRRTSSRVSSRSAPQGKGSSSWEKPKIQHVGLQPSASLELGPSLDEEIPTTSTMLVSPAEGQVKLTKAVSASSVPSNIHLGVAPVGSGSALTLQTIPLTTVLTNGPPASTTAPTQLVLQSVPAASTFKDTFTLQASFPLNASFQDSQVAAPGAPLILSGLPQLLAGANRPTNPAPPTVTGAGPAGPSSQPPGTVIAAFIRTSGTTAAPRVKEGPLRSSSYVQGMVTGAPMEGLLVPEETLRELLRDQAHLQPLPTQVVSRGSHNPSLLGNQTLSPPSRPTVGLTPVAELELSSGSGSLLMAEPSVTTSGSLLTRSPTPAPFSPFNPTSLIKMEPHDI
# In short: as §1
# ELK4 = biological target: T9, ELK4 (Homo sapiens, UniProt P28324-2 1-405); details: protein: recombinant; tags: N-terminal GST; dsDNA, one strand shown
# T9 sequence: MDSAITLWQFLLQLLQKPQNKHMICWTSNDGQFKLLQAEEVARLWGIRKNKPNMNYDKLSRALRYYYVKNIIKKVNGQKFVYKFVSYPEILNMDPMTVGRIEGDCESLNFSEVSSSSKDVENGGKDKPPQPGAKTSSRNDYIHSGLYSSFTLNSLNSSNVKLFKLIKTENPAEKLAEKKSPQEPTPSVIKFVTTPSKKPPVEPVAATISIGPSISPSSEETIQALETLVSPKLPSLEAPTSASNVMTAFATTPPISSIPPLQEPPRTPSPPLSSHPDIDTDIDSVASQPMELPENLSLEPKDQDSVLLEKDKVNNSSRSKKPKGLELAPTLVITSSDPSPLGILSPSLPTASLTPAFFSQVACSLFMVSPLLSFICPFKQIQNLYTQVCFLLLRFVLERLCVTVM
# In short: as §1
# ETV2 = biological target: T10, ETV2 (Homo sapiens, UniProt O00321 1-342); details: protein: recombinant; tags: N-terminal GST; dsDNA, one strand shown
# T10 sequence: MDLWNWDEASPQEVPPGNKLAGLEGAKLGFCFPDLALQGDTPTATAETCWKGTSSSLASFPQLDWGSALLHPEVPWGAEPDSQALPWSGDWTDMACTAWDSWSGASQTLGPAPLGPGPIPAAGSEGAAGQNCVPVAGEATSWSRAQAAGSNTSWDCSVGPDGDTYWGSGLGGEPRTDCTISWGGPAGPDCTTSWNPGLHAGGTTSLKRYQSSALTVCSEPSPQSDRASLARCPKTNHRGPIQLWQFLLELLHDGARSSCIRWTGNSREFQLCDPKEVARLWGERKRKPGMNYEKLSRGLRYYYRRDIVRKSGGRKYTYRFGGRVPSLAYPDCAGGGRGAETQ
# In short: as §1
# ELF3 = biological target: T11, ELF3 (Homo sapiens, UniProt P78545 1-371); details: protein: recombinant; tags: N-terminal GST; dsDNA, one strand shown
# T11 sequence: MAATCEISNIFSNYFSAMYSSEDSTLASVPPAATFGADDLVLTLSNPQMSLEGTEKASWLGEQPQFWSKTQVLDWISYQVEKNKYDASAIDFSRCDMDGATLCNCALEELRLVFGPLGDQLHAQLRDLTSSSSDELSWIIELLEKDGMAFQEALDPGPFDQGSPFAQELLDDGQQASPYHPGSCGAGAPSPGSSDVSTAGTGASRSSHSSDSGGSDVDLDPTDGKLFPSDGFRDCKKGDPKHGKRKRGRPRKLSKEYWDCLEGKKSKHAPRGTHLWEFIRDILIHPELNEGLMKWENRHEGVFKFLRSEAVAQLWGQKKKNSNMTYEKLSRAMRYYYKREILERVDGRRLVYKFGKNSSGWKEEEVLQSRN
# In short: as §1
# CRX = CRX (Homo sapiens, UniProt O43186 1-299); details: protein: recombinant; tags: N-terminal GST; dsDNA, one strand shown
# CRX, sequence (O43186 whole entry): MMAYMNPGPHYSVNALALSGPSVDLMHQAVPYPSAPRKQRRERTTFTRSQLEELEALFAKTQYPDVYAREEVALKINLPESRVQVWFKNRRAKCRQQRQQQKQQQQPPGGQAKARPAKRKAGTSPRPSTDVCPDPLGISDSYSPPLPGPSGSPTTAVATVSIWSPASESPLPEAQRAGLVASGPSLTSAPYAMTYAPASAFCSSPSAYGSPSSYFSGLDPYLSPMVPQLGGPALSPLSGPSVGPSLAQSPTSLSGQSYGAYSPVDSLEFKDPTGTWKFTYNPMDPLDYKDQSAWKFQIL
# In short: as §1
# ETV1 = ETV1 (Homo sapiens, UniProt P50549 1-477); details: protein: recombinant; tags: N-terminal GST; dsDNA, one strand shown
# ETV1, sequence (P50549 whole entry): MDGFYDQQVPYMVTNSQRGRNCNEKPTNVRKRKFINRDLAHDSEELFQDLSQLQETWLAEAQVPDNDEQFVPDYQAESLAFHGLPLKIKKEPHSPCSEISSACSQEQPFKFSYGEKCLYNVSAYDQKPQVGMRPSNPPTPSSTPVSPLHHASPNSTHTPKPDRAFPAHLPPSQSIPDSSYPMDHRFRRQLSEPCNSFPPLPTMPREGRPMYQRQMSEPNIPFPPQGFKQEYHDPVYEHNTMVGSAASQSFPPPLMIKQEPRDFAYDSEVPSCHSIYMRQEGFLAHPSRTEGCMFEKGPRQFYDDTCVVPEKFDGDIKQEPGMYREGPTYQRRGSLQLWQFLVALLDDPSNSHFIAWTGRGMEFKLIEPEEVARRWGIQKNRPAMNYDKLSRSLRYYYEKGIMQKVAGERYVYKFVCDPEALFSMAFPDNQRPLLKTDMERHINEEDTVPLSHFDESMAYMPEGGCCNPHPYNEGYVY
# In short: as §1
sequence,measurement,setting,value
ATTAAT,binding signal,FLI1,"1.23 fold enrichment (6-mer frequency, TF over GST control)"
same,binding signal,ELK1,"1.24 fold enrichment (6-mer frequency, TF over GST control)"
same,binding signal,GABPA,"1.29 fold enrichment (6-mer frequency, TF over GST control)"
same,binding signal,ERG,"1.21 fold enrichment (6-mer frequency, TF over GST control)"
same,binding signal,ELF1,"1.23 fold enrichment (6-mer frequency, TF over GST control)"
same,binding signal,EHF,"1.2 fold enrichment (6-mer frequency, TF over GST control)"
same,binding signal,SPI1,"1.21 fold enrichment (6-mer frequency, TF over GST control)"
same,binding signal,SPIB,"1.24 fold enrichment (6-mer frequency, TF over GST control)"
same,binding signal,ELK3,"1.26 fold enrichment (6-mer frequency, TF over GST control)"
same,binding signal,FEV,"1.16 fold enrichment (6-mer frequency, TF over GST control)"
same,binding signal,ETV5,"1.26 fold enrichment (6-mer frequency, TF over GST control)"
same,binding signal,HSF1,"2.47 fold enrichment (6-mer frequency, TF over GST control)"
same,binding signal,SPIC,"1.18 fold enrichment (6-mer frequency, TF over GST control)"
same,binding signal,ELF4,"1.19 fold enrichment (6-mer frequency, TF over GST control)"
same,binding signal,ELK4,"1.23 fold enrichment (6-mer frequency, TF over GST control)"
same,binding signal,ETV2,"1.25 fold enrichment (6-mer frequency, TF over GST control)"
same,binding signal,ELF3,"1.05 fold enrichment (6-mer frequency, TF over GST control)"
same,binding signal,CRX,"3.95 fold enrichment (6-mer frequency, TF over GST control)"
same,binding signal,ETV1,"1.25 fold enrichment (6-mer frequency, TF over GST control)"
